Assay outcomes deposited in PubChem BioAssay by National Center for Advancing Translational Sciences (NCATS).
The full list was thinned out, with hits kept by preference.
Cycloheximide cs – counter-screen hit for Shiga toxin inhibitors, cycloheximide; cell reporter, cycloheximide protein synthesis inhibition counterscreen; max response, %; 12% of 300,000 active; AID 2314; in the data active = max response mostly above about 13%, no sharp cut-off; inactive = mostly below about 14%; note: read at 38.3 µM for the half of the compounds with a filed dose; 0% is about no effect
LmPK inhibitor – inhibitors of Leishmania mexicana pyruvate kinase | Q27686 | purified LmPK, Kinase-Glo ATP luminescence, 1 h | Potency, µM (doses to about 57.5 µM), inactives show top-dose activity change, negative = inhibition, usual class: inhibitors | 0.37% of 290,000 active | AID 1721; note: potency is the fitted concentration of half-maximal effect; % is set by controls: 0 for no effect and ±100 for the full control effect
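Purified LmPK (0.1 nM) with 0.5 mM PEP and 0.1 mM ADP in imidazole buffer pH 7.2 with MgCl2/KCl, 1 h at room temperature. ATP formed was read by luciferase luminescence and normalized to no-enzyme and uninhibited controls.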
Sm TGR block – inhibitors of Schistosoma mansoni thioredoxin glutathione reductase; Potency, µM (titrated, usually from 114 µM), without a hit: top-dose activity change, negative = inhibition, most hits filed as inhibitors; purified TGR, DTNB reduction, TNB absorbance 405 nm; 3% of 360,000 active; note: potency is the fitted concentration of half-maximal effect; % is set by controls: 0 for no effect and ±100 for the full control effect; nearly all actives have a fitted effect of over 60% in size
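Kinetic colorimetric format: TGR-catalysed, NADPH-driven DTNB reduction monitored via TNB absorbance. Enzyme dispensed at 20 nM; compound exposure 15 min at room temperature before reaction start.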
FBPA Giardia inh – inhibitors of Giardia lamblia fructose-1,6-bisphosphate aldolase. A8B2U2. purified Giardia FBPA. Potency, µM (highest dose often 59.6 µM), inactives show at the highest dose activity, negative = inhibition, hits mostly inhibitors. 0.71% of 290,000 active; note: potency is the fitted concentration of half-maximal effect; % is set by controls: 0 for no effect and ±100 for the full control effect; nearly all actives have a fitted effect of over 55% in size
Target sequence (A8B2U2 whole entry, looked up): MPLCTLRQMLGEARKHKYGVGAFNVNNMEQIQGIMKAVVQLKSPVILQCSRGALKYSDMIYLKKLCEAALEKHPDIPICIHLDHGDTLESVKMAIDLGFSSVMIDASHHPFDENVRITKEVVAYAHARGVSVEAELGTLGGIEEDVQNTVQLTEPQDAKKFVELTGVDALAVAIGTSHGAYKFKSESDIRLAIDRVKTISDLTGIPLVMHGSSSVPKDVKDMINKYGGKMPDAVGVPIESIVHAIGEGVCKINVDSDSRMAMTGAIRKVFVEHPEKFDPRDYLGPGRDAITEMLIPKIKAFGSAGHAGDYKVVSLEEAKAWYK
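40 nM FBPA preincubated 10 min at RT with compound (up to 57.5 uM final), then substrate plus GAPDH/TPI/NAD/arsenate coupling and diaphorase/resazurin added. Fluorescence read after 20 min at RT, 525/598 nm.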
Tb PYK inh – blocks Trypanosoma brucei pyruvate kinase | TbPYK enzyme, Kinase-Glo Plus ATP luminescence, 45 min | Potency, µM (titrated, usually from 76.8 µM), for inactives: at the top dose activity, negative = inhibition, hits mostly inhibitors | Q57TT1 | AID 624173 | 0.12% of 410,000 active; note: potency is the fitted concentration of half-maximal effect; % is set by controls: 0 for no effect and ±100 for the full control effect; nearly all actives have a fitted effect of over 50% in size
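Glycolytic pyruvate kinase of T. brucei was incubated with substrate, test compound and 130 uM ADP for 45 minutes at room temperature. Luminescent Kinase-Glo Plus signal was measured after 10 minutes.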
Shiga toxin inh – blocks Shiga toxin action in Vero cells; Vero cells, Shiga toxin protein synthesis inhibition reporter; inhibition, % at 38.7 µM; 9.2% of 290,000 active; in the data active = inhibition mostly above about 28%, no sharp cut-off; inactive = mostly below about 43%; note: 0% is about no effect
The depositor's hits bear a star; ? = inconclusive; · = no result shown; [ ] = remark or other dose. Unless noted, calls come from the whole dose curve; as a rule, active = well fitted curve in the direction sought with a large enough effect; inconclusive = small, poorly fitted or top-dose-only effect, or another doubt; inactive = no such curve, though single readings can be large; an effect the other way counts as inactive or inconclusive.

SMILES | Cycloheximide cs | LmPK inhibitor | Sm TGR block | FBPA Giardia inh | Tb PYK inh | Shiga toxin inh
COc1ccc(-c2nn(-c3ccccc3)cc2CNCCN2CCOC2=O)c(F)c1 | 10 | -4% | 0%[57.1 µM] | 1% | 2% | -10
CCOc1ccc(C2C(C(=O)c3ccco3)=C(O)C(=O)N2CCCn2ccnc2)cc1OCC (centres undefined) | -4 | 6% | 2% | -29% | 0% | -3
COc1cc(NC(=O)c2ccccc2Cl)ccc1NC(=O)c1ccco1 | 41* | 4% | 10% | 0% | 5% | 59
CCOc1ccc(N(C)S(=O)(=O)c2ccc3c(c2)C(C)(C)C(=O)N3C)cc1 | · | · | 3% | · | 3% | ·
CC1=C(C)CC(C(=O)NNC(=O)c2cccc(Cl)c2)C(C(=O)O)C1 (centres undefined) | 37* | 2% | 5% | 19% | -16% | 50*
O=C(Nc1ccc2ccccc2c1)c1ccc(Br)o1 | 43* | -2% | 4% | · | -14% | 86*
COc1ccccc1OCCN1C(=O)S/C(=C\c2ccco2)C1=O | 7 | 3% | ? | -12% | -2% | 32
CCc1c(O)nc(SCC(=O)Nc2nc3ccccc3s2)n(-c2ccc(C)cc2)c1=O | 45* | 8% | -3% | -4% | -1% | 93*
CCC(=O)O[C@@H]1[C@H](C)O[C@H](O[C@H]2[C@@H](N(C)C)[C@H](O)[C@@H](O[C@@H]3[C@@H](CC=O)C[C@@H](C)[C@@H](O)/C=C\C=C/C[C@@H](C)OC(=O)C[C@@H](OC(=O)CC)[C@H]3OC)O[C@H]2C)C[C@]1(C)O | · | · | · | 1%[21.7 µM] | -5%[33.2 µM] | ·
Cc1ccccc1-c1nnc(CN2CCN(c3ccccn3)CC2)o1 | · | · | 0% | · | -3% | ·
C/C(=N/OCC(=O)Nc1ccc(C)cc1C)c1cccs1 | 2 | -3% | -22% | 0% | 7% | -14
CN(NC(=O)/C=C/C(=O)O)c1ncc(C(F)(F)F)cc1Cl | -8 | 5% | 20µM* | 0% | 8% | -4
COc1ccccc1C(=O)NNC(=O)c1ccccc1F | 47* | -22% | 9% | 1% | -11% | 58*
Cc1cc(C)c(C)c(OCC(=O)O/N=C(\N)c2ccccn2)c1 | 22 | -1% | 0% | -1% | -4% | 32
Cc1cn(CC(=O)NCC2CCCO2)c(=O)[nH]c1=O (centres undefined) | · | · | · | · | -2% | ·
O=C1ON=C(c2ccccc2)/C1=C/c1ccccc1 | 2 | -3% | ? | -15% | ? | 7
CC1CCCC2(C1)NC(=S)N(c1ccccc1)N2 (centres undefined) | 28* | -2% | -4% | -1% | -11% | 28
O=C(O)CCNS(=O)(=O)c1ccccc1C(F)(F)F | -3 | 5% | 5% | 6% | 0% | 24
CC(/C=N\NC(=O)CN1CCN(S(=O)(=O)c2ccc(C)cc2)CC1)=C\c1ccccc1 | -3 | 3% | -13% | 0% | -13% | -3
CCOC(=O)c1cc2c(=O)n3ccccc3nc2n(Cc2ccco2)c1=NC(=O)c1c(F)cccc1Cl | · | · | 4µM* | · | -1% | ·
CCCN(CC1CCCO1)C(=O)CCc1nnc(-c2cc(C)on2)o1 (centres undefined) | 16* | -4% | 3% | 2% | -1% | 51*
N/C(=N\C(=S)Nc1ccc2c(c1)OCO2)c1ccccc1 | · | · | · | · | 2% | ·
Cc1onc(-c2ccccc2Cl)c1C(=O)O/N=C(\N)c1ccc([N+](=O)[O-])o1 | 1 | 7% | ? | -4% | -2% | 7
